Reference: PubChem BioAssay AID1159580 (chemical genetic matrix, 2015)
Several values for one entry are separate records, joined by “and”; a condition that tells them apart may be missing. Equal entries are not always repeated. Among all 5,500 compounds or so, about 2,000 (36%) were called active. Inconclusive results (about 18%) are left out. No stated cut-off is given here; in the data, active means normalized growth mostly below about 0.91 (no sharp cut-off); inconclusive means no clear call, values can overlap the other calls; inactive means mostly above about 0.92. The list shows a part of the results.

Assay: chemical genetic growth profiling, strain panel (AID 1159580);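 further: tested at 20 µM; growth read once vehicle control cultures reached saturation at 30 °C; 1 = growth at the plate median or of vehicle wells; lower values mean less growth of the strain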
Settings: S. cerevisiae deletion strains, growth OD

Measured: normalized growth

CCCC(C)C1(CC)C(=O)NC(=O)NC1=O (configuration not stated)
inactive: locus YAL013W, strain DEP1, active compounds read low 1.01 | locus YAL021C, strain ccr4, active compounds read low 0.996 | locus YAL026C, strain drs2, active compounds read low 1 | locus YAL030W, strain snc1, active compounds read low 1 | locus YBL061C, strain skt5, active compounds read low 1 | locus YBR009C, strain hhf1, active compounds read low 1.01 | locus YBR021W, strain FUR4, active compounds read low 1 | locus YBR023C, strain chs3, active compounds read low 1 | locus YBR171W, strain sec66, active compounds read low 1 | locus YBR229C, strain ROT2, active compounds read low 1.01 | locus YBR231C, strain swc5, active compounds read low 0.994 | locus YBR279W, strain paf1, active compounds read low 1 | locus YCL011C, strain gbp2, active compounds read low 1 | locus YCL016C, strain dcc1, active compounds read low 0.999 | locus YCL029C, strain bik1, active compounds read low 1.03 | locus YCL061C, strain MRC1, active compounds read low 1 | locus YCL069W, strain vba3, active compounds read low 0.998 | locus YCR088W, strain abp1, active compounds read low 0.996 | locus YDL005C, strain med2, active compounds read low 0.992 | locus YDL035C, strain GPR1, active compounds read low 1.03 | locus YDL040C, strain nat1, active compounds read low 1 | locus YDL074C, strain BRE1, active compounds read low 1.03 | locus YDL101C, strain DUN1, active compounds read low 1.02 | locus YDL134C, strain PPH21, active compounds read low 1.02 | locus YDL185W, strain tfp1, active compounds read low 1.02 | locus YDL192W, strain arf1, active compounds read low 1.02 | locus YDR001C, strain nth1, active compounds read low 0.998 | locus YDR069C, strain doa4, active compounds read low 1 | locus YDR101C, strain arx1, active compounds read low 1.01 | locus YDR137W, strain rgp1, active compounds read low 1.03 | locus YDR150W, strain NUM1, active compounds read low 1.02 | locus YDR159W, strain sac3, active compounds read low 0.995 | locus YDR162C, strain NBP2, active compounds read low 1.03 | locus YDR195W, strain ref2 0.982 | locus YDR297W, strain sur2, active compounds read low 1 | locus YDR318W, strain mcm21, active compounds read low 1.03 | locus YDR334W, strain swr1, active compounds read low 1.01 | locus YDR335W, strain msn5, active compounds read low 1 | locus YDR388W, active compounds read low 1.01 | locus YDR392W, strain spt3, active compounds read low 1.02 | locus YDR502C, strain sam2, active compounds read low 1.02 | locus YEL003W, strain gim4, active compounds read low 1.01 | locus YEL037C, strain rad23, active compounds read low 0.992 | locus YEL061C, strain CIN8 (second series), active compounds read low 1 | locus YEL061C, strain CIN8, active compounds read low 1.01 | locus YER015W, strain faa2, active compounds read low 1 | locus YER016W, strain bim1, active compounds read low 1.03 | locus YER110C, active compounds read low 1.01 | locus YER111C, strain swi4, active compounds read low 0.988 | locus YER155C, strain BEM2 (second series), active compounds read low 0.999 | locus YER155C, strain BEM2, active compounds read low 1.01 | locus YER167W, strain BCK2, active compounds read low 1.03 | locus YFR010W, strain ubp6, active compounds read low 1.01 | locus YGL078C, strain dbp3, active compounds read low 1.01 | locus YGL086W, strain mad1, active compounds read low 1.02 | locus YGL167C, strain pmr1, active compounds read low 1 | locus YGL173C, strain kem1, active compounds read low 0.993 | locus YGL227W, strain vid30, active compounds read low 0.99 | locus YGL240W, strain doc1, active compounds read low 0.989 | locus YGL248W, strain PDE1, active compounds read low 1.01 | locus YGL253W, strain hxk2, active compounds read low 1 | locus YGR078C, strain PAC10, active compounds read low 1.02 | locus YGR135W, strain pre9, active compounds read low 1 | locus YGR229C, strain SMI1, active compounds read low 1.02 | locus YGR252W, strain gcn5, active compounds read low 1.05 | locus YHR013C, strain ard1, active compounds read low 0.978 | locus YHR027C, strain rpn1, active compounds read low 1 | locus YHR030C, strain SLT2, active compounds read low 1.01 and 0.987 | locus YHR079C, strain IRE1 (second series), active compounds read low 1.02 | locus YHR079C, strain IRE1, active compounds read low 0.979 | locus YHR094C, strain hxt1, active compounds read low 1.01 | locus YHR129C, strain ARP1, active compounds read low 1 | locus YHR142W, strain chs7, active compounds read low 1 | locus YHR200W, strain rpn10, active compounds read low 1.02 | locus YIL066C, strain RNR3, active compounds read low 1.01 | locus YIL073C, strain SPO22, active compounds read low 1.08 | locus YIL125W, strain kgd1, active compounds read low 1.02 | locus YIR030C, strain dcg1, active compounds read low 1.02 | locus YJL092W, strain hpr5, active compounds read low 0.995 | locus YJL095W, strain BCK1 (second series), active compounds read low 1 | locus YJL095W, strain BCK1, active compounds read low 1.02 and 0.993 | locus YJL115W, strain asf1, active compounds read low 0.999 | locus YJL129C, strain trk1, active compounds read low 1.02 | locus YJL134W, strain LCB3, active compounds read low 1.01 | locus YJL154C, strain vps35, active compounds read low 1 | locus YJL164C, strain tpk1, active compounds read low 1.01 | locus YJL166W, strain qcr8, active compounds read low 1 | locus YJL168C, strain set2, active compounds read low 1.03 | locus YJL187C, strain SWE1 (second series), active compounds read low 1.01 | locus YJL187C, strain SWE1, active compounds read low 0.999 | locus YJR043C, strain POL32, active compounds read low 1.05 | locus YJR066W, strain TOR1, active compounds read low 0.954
